This is a sample that favours compounds with a hit; in the whole collection about 3% have one here.
ABHD5-PLIN5 inh: blocks binding of human ABHD5 to perilipin-5; Split G. princeps luciferase complementation, luminescence, 4 h; inhibition, % at 4 µM; AID 602281; Q00G26+Q8WTS1; actives 0.78% (n = 360,000);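 active means inhibition above the mean inhibition across every tested compound plus 3 SD, cut at about 22% in these data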;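 further: 0% = DMSO only wells and the 100% control is not disclosed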
Target sequence (Q00G26 whole entry, looked up): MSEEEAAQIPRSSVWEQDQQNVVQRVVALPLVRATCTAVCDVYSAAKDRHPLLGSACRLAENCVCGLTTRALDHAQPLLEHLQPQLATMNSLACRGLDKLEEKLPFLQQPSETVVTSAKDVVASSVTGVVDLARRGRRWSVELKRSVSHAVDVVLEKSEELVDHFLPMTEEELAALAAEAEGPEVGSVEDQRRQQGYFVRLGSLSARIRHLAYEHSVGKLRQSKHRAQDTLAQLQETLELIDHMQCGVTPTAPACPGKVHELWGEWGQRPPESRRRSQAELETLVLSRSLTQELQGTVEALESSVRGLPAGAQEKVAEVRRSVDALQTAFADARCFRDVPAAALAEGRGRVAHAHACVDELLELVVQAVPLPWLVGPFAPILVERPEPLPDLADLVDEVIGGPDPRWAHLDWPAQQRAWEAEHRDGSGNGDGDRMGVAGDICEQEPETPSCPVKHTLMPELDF
Target sequence (Q8WTS1 whole entry, looked up): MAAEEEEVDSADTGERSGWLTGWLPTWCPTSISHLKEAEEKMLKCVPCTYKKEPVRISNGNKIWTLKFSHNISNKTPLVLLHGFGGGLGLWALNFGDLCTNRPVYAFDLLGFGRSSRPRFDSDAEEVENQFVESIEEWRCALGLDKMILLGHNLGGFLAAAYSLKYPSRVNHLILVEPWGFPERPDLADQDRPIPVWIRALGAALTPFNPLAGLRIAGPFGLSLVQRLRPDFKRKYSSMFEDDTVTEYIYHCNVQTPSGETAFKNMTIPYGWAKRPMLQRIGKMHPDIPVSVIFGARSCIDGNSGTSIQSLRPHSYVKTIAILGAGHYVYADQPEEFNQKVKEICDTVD
Peg3 promoter: inhibitors of Peg3 promoter. HeLa PEG-Prom luciferase reporter, luminescence, overnight. inhibition, % at 20 µM. actives 1.7% (n = 360,000). AID 588405;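 active means inhibition of at least 50% at 20 µM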
TRPM1 prom inh: MITF TRPM1 promoter inhibition in SK-MEL-5 cells | SK-MEL-5 TRPM1 promoter luciferase, 24 h | inhibition, % at 12.5 µM | actives 0.83% (n = 330,000) | AID 488899;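 active means mean inhibition across replicates of 60% or more, whatever share of single replicates reaches that level; inconclusive means some that reach 60%, reason not given; inactive means mean inhibition across replicates below 60%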
PAX8 reporter: PAX8 transcriptional activity inhibition. RMG-I TPO-luciferase reporter, SteadyGlo, 24 h. inhibition, % at 12.6 µM. actives 1.2% (n = 360,000);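 active means mean replicate inhibition at least 60% with every replicate also reaching 60%; inconclusive means only one of the two criteria is met; inactive means mean below 60% and not all replicates reaching 60%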;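 further: luciferase light reporting Pax8 driven TPO promoter activity; plate controls were median of neutral control wells for no effect and mitoxantrone controls for full effect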
EWS-Fli inh: inhibitors of EWS/Fli oncoprotein transcriptional activity | inhibition, % at 12.6 µM | A673 NR0B1-luciferase reporter, viability-normalised | actives 0.67% (n = 350,000) | AID 651661;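 active means mean inhibition of at least 50% after viability correction, with every replicate also passing that limit; inconclusive means mean reaches 50% but only one of two replicates passes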;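 further: firefly luciferase signal divided by Alamar Blue viability fluorescence both relative to DMSO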
Shn3 inh set2: Schnurri-3 reporter inhibition in Clone20 osteoblasts | actives 0.52% (n = 360,000) | Clone20 osteoblast Shn3 3'UTR firefly luciferase, 24 h | AID 588674 | inhibition, % at 12.5 µM;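 active means mean inhibition of at least 75% with every replicate also reaching 75%; inconclusive means mean inhibition at least 75% but some replicate below; inactive means mean inhibition below 75%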;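 further: 0% = median of neutral control wells and 100% = pilot-screen positive control compound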
ABHD5 PLIN5 conf: confirmation of human ABHD5-PLIN5 interaction inhibitors | shares compounds with ABHD5-PLIN5 inh | biochemical ABHD5-PLIN5 interaction, luminescence | inhibition, % at 4 µM | actives 67% (n = 2,200) | AID 651612; in the data active means inhibition above about 23%;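 further: 0% = DMSO vehicle wells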
HNF4 counter: HNF4 split-luciferase signal hit, counter-screen | AID 651674 | HNF4 dimerization, luminescence, biochemical | shares compounds with ABHD5-PLIN5 inh | actives 77% (n = 2,200) | inhibition, % at 4 µM;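 active means mean inhibition across replicate wells exceeding the computed hit threshold, cut at about 13% in these data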;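 further: light from luciferase halves that rejoin when HNF4 fusion proteins dimerize; 0% = DMSO only wells and the 100% control is not given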
* = called active by the depositor; ? = inconclusive; . = no result shown.

SMILES | ABHD5-PLIN5 inh | Peg3 promoter | TRPM1 prom inh | PAX8 reporter | EWS-Fli inh | Shn3 inh set2 | ABHD5 PLIN5 conf | HNF4 counter
N#C/C(=C\c1ccc(Oc2ccc(C(F)(F)F)cc2[N+](=O)[O-])cc1)c1nc2ccccc2[nH]1 | 2.8 | 1.2 | -0.3 | . | . | 27.2 | . | .
COc1ccc(NCc2nc3ccccc3n2CCOc2ccc(C)cc2)cc1 | 24.8* | -10.9 | -6.8 | 35.2 | -27.3 | 11.9 | 6.1 | 9.6
O=C(CCN1CCc2ccccc2C(c2ccccc2)C1)c1ccc2c(c1)OCCO2 (stereo not given) | 25.5* | 7.0 | -14.0 | . | . | 46.5 | 22.7* | 86.2*
COc1ccc(C(=O)Oc2ccc(F)cc2C(=O)/C=C/c2ccc(OC)c(OC)c2)cc1 | 19.8 | 18.6 | 5.7 | -5.3 | . | 15.7 | . | .
COc1ccc(/C=C2/CCC(CN3CCOCC3)C2=O)cc1 (stereo not given) | 69.0* | 100.5* | 99.1* | 5.0 | 56.7* | ? | 100.0* | 107.1*
CCCC(=O)Nc1ccc2c(c1)OC[C@@H](C)N(Cc1ccccc1)C[C@@H](C)[C@@H](OC)CN(C)C2=O | . | . | . | -2.0 | 0.9 | . | . | .
O=S(=O)(/C(=C\c1ccc(C(F)(F)F)cc1)c1nc2ccccc2[nH]1)c1ccccc1 | 86.0* | 104.8* | 97.1* | . | . | 92.8* | 101.2* | 96.5*
C[C@@H]1CN([C@H](C)CO)C(=O)c2cc(N(C)C)ccc2O[C@@H]1CN(C)Cc1ccncc1 | . | . | . | -11.1 | 1.2 | . | . | .
O=C(C[C@@H]1C[C@@H]2c3cc(NC(=O)C4CCC4)ccc3O[C@@H]2[C@H](CO)O1)NCc1cccnc1 | . | . | . | -17.2 | 5.2 | . | . | .
O=C(C(Br)=Cc1ccccc1)c1ccccc1 | 50.8* | 107.9* | 94.1* | 85.6* | 58.0* | 96.6* | 83.0* | 97.6*
C[C@H]1CN([C@@H](C)CO)C(=O)c2cccc(NC(=O)C3CCCCC3)c2O[C@H]1CN(C)Cc1ccncc1 | . | . | . | -2.2 | 1.6 | . | . | .
COc1cc(OC)c2ccc(=O)oc2c1C(CCN1CCCC(C)C1)c1ccc(N(C)C)cc1 (stereo not given) | 3.9 | -12.5 | -4.8 | 12.3 | -2.5 | 3.3 | . | .
COc1cccc(C(=O)Oc2cc3c4c(c2)C(C)=CC(C)(C)N4C(=O)C3=O)c1 | 32.8* | 6.3 | 7.8 | . | 10.0 | 19.4 | 42.6* | 45.8*
CN1CCN(c2ccccc2NC(=O)c2ccc(N3CCCC3)c([N+](=O)[O-])c2)CC1 | 10.2 | 23.9 | -16.5 | 8.5 | 48.8 | 16.3 | . | .
C[C@H]1CN([C@@H](C)CO)C(=O)c2cccc(NS(C)(=O)=O)c2O[C@@H]1CN(C)C(=O)Nc1ccc2c(c1)OCO2 | . | . | . | . | -5.8 | . | . | .
COc1cccc(-c2cccc(-c3nc(C(=O)NCCCN4CCOCC4)cc4c3[C@@H](CCO)N(S(=O)C(C)(C)C)C4)c2)c1 (stereo not given in full) | . | . | . | -0.1 | -4.3 | . | . | .
COc1cccc(S(=O)(=O)N[C@H]2CC[C@@H](CC(=O)NC3Cc4ccccc4C3)O[C@H]2CO)c1 | . | . | . | 17.6 | -3.4 | . | . | .
O=c1[nH]c(/C=C/c2cccnc2)c([N+](=O)[O-])c(=O)[nH]1 | 39.6* | 6.2 | 2.7 | 3.8 | -1.6 | 4.1 | 55.5* | 41.2*
O=C1C(=Cc2ccccc2[N+](=O)[O-])Cc2ccccc21 | 28.1* | 100.4* | . | -23.5 | 38.2 | 0.6 | 50.9* | 46.3*
O=C1C(Sc2ccccc2)=C[C@@]2(O)CC[C@@H](O)[C@]1(Sc1ccccc1)[C@H]2O | 26.0* | . | . | 46.4 | 7.7 | . | 33.0* | 43.5*
C[C@H](CO)N1C[C@H](C)[C@@H](CN(C)Cc2ccc(C(=O)O)cc2)OCCCC[C@H](C)Oc2ccc(N(C)C)cc2C1=O | . | . | . | -36.7 | -6.7 | . | . | .
COc1ccc(CN(C)C[C@@H]2OCCCC[C@@H](C)Oc3ccc(NC(=O)Nc4c(C)noc4C)cc3C(=O)N([C@@H](C)CO)C[C@H]2C)cc1 | . | . | . | -4.3 | -6.8 | . | . | .
O=C(Cc1ccncc1)NCC[C@@H]1CC[C@H](NC(=O)C2CCOCC2)[C@@H](CO)O1 | . | . | . | -18.8 | -0.6 | . | . | .
CC(C)NC(=O)N(C)C[C@H]1Oc2c(NC(=O)c3nc4ccccc4s3)cccc2C(=O)N([C@@H](C)CO)C[C@@H]1C | . | . | . | . | -3.7 | . | . | .
CC(Oc1ccccc1)C(=O)Nc1nc(-c2ccncc2)cs1 (stereo not given) | -1.9 | -3.9 | -12.1 | -5.5 | 4.8 | 15.0 | . | .
O=C1NC(=S)S/C1=C/c1ccc(N2CCOCC2)o1 | 44.0* | -48.4 | -3.8 | . | . | -9.8 | 41.9* | 106.3*

Compound activity as filed in PubChem BioAssay.
